Source: PubChem (Broad Institute)
Only a sample is shown.
aSyn UTR act: Activators working through SNCA 5'UTR binding (MLPCN); alpha-synuclein 5'UTR reporter, activators screen; activity score, % (tested at 7.5 µM), hits read low; 7.1% of 300,000 active; AID 1814; in the data active means activity score below about -60%
Numbers without * were called inactive.

SMILES	aSyn UTR act
Cc1ccccc1/C=C1\CCCc2ccccc2C1=O	-241*
CC(Oc1ccc(Cl)cc1Cl)c1nc(-c2ccccn2)no1 (centres undefined)	-129*
c1ccc(-c2csc(NC3=NCCCCC3)n2)cc1	-99*
C/C(N)=C(/C#N)C(=O)CSc1nnc(Nc2cccc(C)c2C)s1	-117*
CCCCC(=O)Nc1ccc(C(=O)Nc2ccc(OC)cc2[N+](=O)[O-])cc1	61
COc1ccc(CNCCC(c2ccc(OC(C)C)cc2)c2ccccc2OC)cc1 (centres undefined)	134
CCOC(=O)c1[nH]cnc1N=Nc1c(O)ccc2ccccc12	91
COCCN(CC(=O)NC1CCCCC1)C(=O)/C=C/C(=O)c1ccc(OC)cc1O	79
COc1cccc(C(=O)Nc2nnc(C3CCCO3)s2)c1 (centres undefined)	-99*
O=C(c1cc2ccccc2oc1=O)N(Cc1ccccc1F)C1CCS(=O)(=O)C1 (centres undefined)	-95*
Cc1nc(NC(=O)c2ccccc2)sc1-c1csc(Nc2ccc(F)cc2)n1	-94*
O=C(NCc1cccs1)c1cc2c(s1)CCCC2	-142*
CC(/C=N/Nc1nnc2c(n1)[nH]c1ccccc12)=C\c1ccco1	-165*
FC(F)(F)c1nnc2c(Sc3ccccc3)nc3ccccc3n12	-103*
COc1ccc(C(=O)O/N=C(\N)c2cccc(C)c2)cc1OC	-165*
CCc1ccc(NC(=O)Cc2ccc(OC)cc2)cc1	-67*
O=C(Nc1ccc(Br)cc1F)c1ccc2nsnc2c1	-106*
COc1ccccc1N1C(=O)S/C(=C\c2ccc(C)s2)C1=O	-135*
COc1ccc(Nc2oc(COc3ccc(OC)cc3)nc2C#N)cc1	78
COc1ccc(OCC(=O)Nc2cccc(NC(=O)COc3ccc(OC)cc3)n2)cc1	-136*
CCC(C)c1ccc(NC(=S)NN2CCOCC2)cc1 (centres undefined)	-99*
O=[N+]([O-])c1ccc(C(O)CSC(=S)N2CCCCC2)cc1 (centres undefined)	-181*
CC(C)c1ccc2oc(-c3cc(N)ccc3O)nc2c1	-95*
Cc1c(/C=C/C(=O)c2ccc(O)cc2)cnn1C	-146*
C/C(=N\NC(=O)c1ccccc1)c1nc2ccccc2n1C	62
SMILES	aSyn UTR act
C/C(=N/N=C(/C)c1cccs1)c1cccs1	-119*
COc1ccc(NC(=S)N/C(=N/S(=O)(=O)c2ccc(C)cc2)c2ccccc2)cc1	-146*
CCCNC(=O)C1CC(=O)N(c2ccc(OCc3ccc(F)cc3)cc2)C1 (centres undefined)	-92*
O=C1CCN(Cc2ccccc2)CCN1CCSc1ccccc1	-78*
NCCOc1ccc(C2CCCCC2)cc1	71
CC(C)C(=O)Nc1ccc(NC(=O)c2ccccc2Cl)nc1	-115*
COc1cc2cc3c(N)c(C(=O)NCc4ccco4)sc3nc2cc1OC	-284*
Cc1csc(NC(=O)COc2ccc3c(C)cc(=O)oc3c2)n1	-62*
O=C1c2ccccc2C(Nc2ccc3c(c2)OCCO3)N1c1ccc(Cl)cn1 (centres undefined)	-76*
Clc1ccccc1-c1nc(-c2ccncc2)no1	-112*
Nc1c(C(=O)Nc2ccc3c(c2)OCCO3)nnn1CCc1ccccc1	-126*
C/C(=N\NC(=O)c1c(C)nc2ccccn12)c1ccco1	-139*
COc1ccccc1NC(=O)N1CCC(c2nc3cc(C)c(C)cc3[nH]2)CC1	74
CC(C)COC(=O)c1ccc(NC(=O)C2C3CCC(C3)C2C(=O)O)cc1 (centres undefined)	-131*
CCOC(=O)C1=C(N)n2c(s/c(=C\c3ccco3)c2=O)=C(C(=O)OCC)C1c1ccco1 (centres undefined)	-78*
Cc1cc(C(=O)N/N=C/c2ccc(C)s2)n[nH]1	-97*
CCOc1ccc(/C=N/NC(=O)c2cc3c(OC)cc(OC)c(OC)c3[nH]2)cc1	-78*
COC(=O)c1ccc(-c2ccc(/C=N/NC(=O)Cc3nnc(N)s3)o2)cc1	-67*
CC(=O)Nc1nc2ccccc2n1Cc1ccc(Cl)cc1	51
Cc1cc(Cl)c2oc(C(=O)N3CCN(c4cccc(C)n4)CC3)c(C)c2c1	-127*
COc1cc(C(=O)NC(=S)NNC(=O)c2cnccn2)cc(OC)c1OC	79
COc1cccc(N/C=C/c2onc(C)c2[N+](=O)[O-])c1	-151*
Cc1ccnc(NC(=S)NC(=O)c2cncc(Br)c2)c1	-81*
CCCNC(=O)c1ccc2c(=O)c(O)c(-c3cccc(Br)c3)[nH]c2c1	84
CCCN1CCC(=O)N([C@H](CSc2ccc(C)cc2)CC(C)C)CC1	-175*
SMILES	aSyn UTR act
Cc1ccc(NC(=O)c2cccnc2)c([N+](=O)[O-])c1	-63*
Cc1ccnc(NC(=O)c2ccc(S(=O)(=O)N3CCC(C)CC3)cc2)c1	-118*
O=C(NCc1ccc2c(c1)OCO2)Nc1cccc(Cl)c1	-127*
O=[N+]([O-])c1ccc(O)c(/C=N/Nc2ccc(Cl)nn2)c1	100
CC(=O)c1csc(COc2ccccc2)n1	-109*
CCOC(=O)c1c(C)[nH]c(C(=O)COC(=O)C2CC2C)c1C (centres undefined)	-143*
COc1ccc(-c2csc(N3N=C(C)C(C)C3=O)n2)cc1 (centres undefined)	-87*
Cc1ccc(OCCCCn2cnc3ccccc32)c(C)c1	-88*
CCOC(=O)N1CCN(C(=O)c2cc(COc3c(F)cccc3F)on2)CC1	-151*
CN(C)CCCN(C(=O)c1ccc2c(c1)CCCC2)c1nc2c(F)cccc2s1	-157*
CCOC(=O)c1sc(NC(=O)c2ccccc2)cc1C	-181*
CCNC(=S)/N=C(\N)Nc1nc(C)c2cc(C)ccc2n1	-207*
Cc1cccc(S(=O)(=O)Nc2ccc(-c3nc4ccc(C)cc4s3)cc2)c1	-172*
O=C(CC(SCCO)c1ccc2c(c1)OCO2)c1cccs1 (centres undefined)	-193*
Clc1nc2ccccc2cc1/C=N/Nc1nc2ccccc2[nH]1	-97*
CSc1ccccc1NC(=O)CSCc1ccc(C)cc1	-113*
Cc1c(C(=O)Nc2ccccc2[N+](=O)[O-])csc1-c1ccccc1	-142*
O=C(C#Cc1ccccc1)c1ccc([N+](=O)[O-])cc1	-95*
COc1ccc(-c2nnc(SCc3nc4ccccc4c(=O)[nH]3)o2)cc1	-70*
Cc1ccc(C(=O)Nc2ccccc2OC(F)F)cc1	-62*
COc1cc(/C=C/c2nc3ccccc3c(=O)[nH]2)cc(OC)c1OC	-84*
CC(C)(C)NC(=S)NNC(=O)c1ccc2ncccc2c1	-134*
O=C(NCc1ccco1)c1cc(-c2ccccc2)on1	-161*
O=C(Nc1ccc2c(c1)OCO2)c1cccc(S(=O)(=O)N2CCCC2)c1	-104*
Brc1ccc(COc2cccc3cccnc23)cc1	-81*
SMILES	aSyn UTR act
Brc1ccccc1OCCOc1cccc2cccnc12	-72*
O=c1c2ccccc2c(-c2ccc(O)cc2)nn1-c1cccc(C(F)(F)F)c1	52
Oc1ccccc1/C=N/N1CCCCC1	-77*
COc1cc(OC)cc(-c2nc(-c3ccccc3)no2)c1	-140*
N#C/C(=C\c1ccc(OC(=O)c2ccc(Cl)s2)cc1)c1nc2ccccc2[nH]1	-287*
C/C(N)=C(/C#N)C(=O)CSc1nc2ccc(C)cc2[nH]1	-183*
Cc1cnc(NC(=O)/C=C/c2ccc(Br)o2)s1	-106*
COc1ccc(OCc2cc(C(=O)NCCc3ccccc3)no2)c(Cl)c1	-95*
CC(C)c1ccc(NC(=O)c2csnn2)cc1	-98*
CCOC(=O)c1sc(NC(=O)c2cccnc2)nc1C	-100*
Nc1ccc(OC(=O)Nc2ccc(O)cc2)cc1	91
CCC(=O)Nc1ccc2c(c1)ncn2-c1ccccc1	-75*
COc1cccc(N(C(=O)c2cccs2)c2nc3ccccc3s2)c1	-154*
